Screening data: PubChem BioAssay, Broad Institute
HSF1 inhib – HSF1 inhibitors in luciferase reporter cells, primary screen, cell-based, NIH3T3, luminescence. NIH3T3-HGL HSE-luciferase, MG132-induced, luminescence 8 h; hits give low values. activity change, negative = inhibition, % at 7.5 µM (by protocol). 300,000 tested, 0.77% active. AID 2098, 2009;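 active means more than half of replicate wells show activity change below -50%, luminescence cut by over half; inconclusive means some wells, but at most half, below -50%; inactive means no replicate well below -50%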;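 further: luciferase reports HSF-1 transcriptional activity via heat shock element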
esBAF inh – Bmi1 luciferase reporter increase in mESCs, primary screen, esBAF inhibitor project, mouse ES cells, Bmi1 luciferase knock-in, single point; 24 h; 100% = twice the neutral-well signal; reporter increase, % at 12.5 µM; 350,000 tested, 2% active; in the data active means activation above about 40%; inconclusive means no clear call, values can overlap the other calls;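 further: a rise in the Bmi1 reporter signal indicates esBAF inhibition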
MITF TRPM1 HTS – activators of MITF-driven TRPM1 promoter reporter, primary screen, cell-based, SK-MEL-5, luciferase, single point; AID 588334, 2011; SK-MEL-5 TRPM1-promoter luciferase, 24 h; % of positive control, neutral wells = 0; activation, % at 12.5 µM; 300,000 tested, 0.75% active;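 active means mean activation of at least 80% with every replicate also reaching 80%; inconclusive means mean reaches 80% but some replicate falls short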
Wnt act – Wnt/beta-catenin pathway activators, primary screen, cell-based, plate reader, single point | 300,000 tested, 1.2% active | AID 743398, 2014 | Wnt/beta-catenin reporter cell assay, activator | activation, % at 9.35 µM; in the data active means activation above about 30%, passing the limit was not always enough; inconclusive means no clear call, values can overlap the other calls
HSF-1 act – HSF-1 activators, primary screen, NIH3T3-HGL cells, MG132 stress, luminescence, single point | NIH3T3-HGL HSF-1 luciferase reporter, 8 h; 100% = twice DMSO control signal | activation, % at 9 µM | 300,000 tested, 1.7% active | AID 504408, 2011;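 active means mean replicate activation of at least 50% with a set share of replicates each reaching 50%; inconclusive means only one of those two conditions met; inactive means mean below 50% and too few replicates reaching it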
esBAF Ring1 qPCR – Ring1 mRNA increase in mouse ESCs, confirmation, esBAF inhibitor project, cell-based, mouse ESC, RT-qPCR, cherry-pick; AID 743176, 2013; 550 tested, under 10 active; shares compounds with esBAF inh; mouse ESC E14, Ring1 mRNA RT-qPCR fold change; fold change at 33 µM;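 active means Ring1 gene expression raised more than 2-fold over untreated cells in both replicates at either tested dose; inconclusive means only one replicate above 2-fold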;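 further: Ring1 transcript normalised to actin housekeeping signal by TaqMan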
esBAF Fgf4 qPCR – Fgf4 mRNA decrease in mouse ESCs, confirmation, esBAF inhibitor project, cell-based, mouse ESC, RT-qPCR, cherry-pick; shares compounds with esBAF inh; mouse ESC E14, Fgf4 mRNA qPCR fold change; hits give low values; Fgf4 expression fold change at 33 µM; 550 tested, 4% active;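 active means Fgf4 expression under 0.8 fold of control in both repeat measurements at one or both tested doses; inconclusive means under 0.8 fold in just a single repeat measurement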;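 further: Fgf4 transcript normalised to actin in duplex TaqMan qPCR; cells exposed to compound for 24 h before lysis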
Bmi1 derepress – esBAF inhibition via Bmi1 de-repression, confirmation, cell-based, RT-qPCR, mouse ESC, single point, cherry-pick; mouse ESE14 ES cells, Bmi1 mRNA qPCR fold; hits give high values; 550 tested, under 10 active; fold change at 33 µM; shares compounds with esBAF inh;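 active means Bmi1 expression fold change above 6 at either tested concentration, seen in replicate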;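 further: higher fold means more Bmi1 de-repression and stronger esBAF inhibition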
A549 tox SP – A549 cell cytotoxicity, cytotoxicity control, plate reader, single point, cherry-pick | shares compounds with esBAF inh | cell viability change % (negative = cytotoxic), % at 25 µM, hits read low | 550 tested, under 10 active; call rule not given here
HepG2 cytotox SP – HepG2 cell cytotoxicity, cytotoxicity control, plate reader, single point, cherry-pick; activity change, negative = inhibition, % at 25 µM; 550 tested, 4% active; shares compounds with esBAF inh; hits give low values; AID 743189, 2013; in the data active means activity change below about -50%
HEK293 cytotox SP – HEK293 cell cytotoxicity, cytotoxicity control, plate reader, single point, cherry-pick. shares compounds with esBAF inh. activity change, negative = inhibition, % at 25 µM, hits read low. 550 tested, 3% active; in the data active means activity change below about -38%, passing the limit was not always enough
A number is an active result; 0 = inactive; ? = inconclusive; - = not tested or not shown. In the library only some 3.9% were active in any assay of this set; here they are far more common.

SMILES	HSF1 inhib	esBAF inh	MITF TRPM1 HTS	Wnt act	HSF-1 act	esBAF Ring1 qPCR	esBAF Fgf4 qPCR	Bmi1 derepress	A549 tox SP	HepG2 cytotox SP	HEK293 cytotox SP
O=C(N[C@H]1CC[C@@H](CCNS(=O)(=O)Cc2ccccc2)O[C@@H]1CO)c1cnccn1	-	0	-	-	-	-	-	-	-	-	-
CSc1ncc(Cl)c(C(=O)Nc2cccc(C)c2)n1	-	-	0	0	-	-	-	-	-	-	-
O=C(Cn1c(/C=C/c2ccccc2)nc2ccccc21)Nc1ccc(F)cc1	0	80.0	85.3	0	56.8	0	0	0	0	0	0
CCC(=O)N(C)/C=C1\Sc2ccccc2C1=O	0	-	0	-	0	-	-	-	-	-	-
COc1ccc2cc(C(=O)N(C)CC(=O)Nc3ccccc3Br)ccc2c1	-	60	0	42	-	0	0	0	0	0	0
CC(=O)c1c(C)[nH]c(C(=O)OCc2ccc(Br)cc2)c1C	0	64	0	0	0	0	0	0	0	0	0
Cc1[nH]nc(N=CC2=C(O)CC(c3ccco3)CC2=O)c1-c1ccccc1 (configuration not stated)	0	0	0	0	0	-	-	-	-	-	-
Cn1cccc1C(=O)OCc1ccc(C(C)(C)C)cc1	0	84	-	0	0	0	?	0	0	0	0
COc1ccc2c(c1OC)C(=O)N1c3ccccc3SC21 (configuration not stated)	0	78	0	-	0	0	0	0	0	0	0
OC(c1cccc(Cl)c1)c1nc(-c2ccc3c(c2)OCO3)cs1 (configuration not stated)	-	0	-	0	-	-	-	-	-	-	-
Cc1csc(SCCN2C(=O)c3ccccc3C2=O)n1	0	65	0	0	0	0	0	0	0	0	0
c1ccc(CCNc2ccc3c(c2)Cc2ccccc2-3)nc1	-	82.2	0	0	-	0	?	0	0	0	0
c1ccc2cc(C3CCCCC3)ncc2c1	-	76	99	0	-	0	?	0	0	0	0
O=C(NC12CC3CC(CC(C3)C1)C2)c1ccccc1	0	0	0	0	0	-	-	-	-	-	-
CCOc1ccccc1N1CCN(Cc2cccc(OC)c2O)CC1	0	-	0	-	?	-	-	-	-	-	-
C[C@@H]1CN([C@H](C)CO)C(=O)c2cc(NC(=O)Cc3ccccc3)ccc2O[C@@H](C)CCCCO[C@H]1CN(C)S(=O)(=O)c1cn(C)cn1	-	0	-	-	-	-	-	-	-	-	-
COc1cccc(NC(=O)C(=O)NCCC2CCCCN2S(=O)(=O)c2cccs2)c1 (configuration not stated)	0	60	96	39	0	0	0	0	0	0	0
O=C(C1=C[C@@H](c2ccc3c(c2)OCO3)C[C@@H](OCCCCO)O1)N1CCN(Cc2ccc3c(c2)OCO3)CC1	0	0	0	0	0	-	-	-	-	-	-
CCn1c(C)nc2cc(C(=O)NN=Cc3ccccc3OC(F)F)ccc21	-	79	90	0	-	0	0	0	0	0	0
CO[C@H]1CN(C)C(=O)c2cc(NC(=O)c3cnccn3)ccc2OC[C@H](C)N(C)C[C@H]1C	-	0	-	-	-	-	-	-	-	-	-
O=C(Nc1ccc(Nc2ccccc2)cc1)Nc1ccccc1Cl	0	70	102	0	56	0	0	0	0	0	0
O=C(NCCc1ccc(F)cc1)c1ccc2c(=O)n3c(nc2c1)CCC3	0	54.1	0	0	0	0	0	0	0	0	0
CC(/C=N/Nc1nc(C)cc(=O)[nH]1)=C\c1ccccc1	0	0	0	0	0	-	-	-	-	-	-
CNC[C@H]1Oc2c(NS(=O)(=O)c3cn(C)cn3)cccc2C(=O)N([C@H](C)CO)C[C@H]1C	-	0	-	-	-	-	-	-	-	-	-
O=c1c(-c2ccc(F)cc2)coc2cc(O)ccc12	0	0	0	-	0	-	-	-	-	-	-
SMILES	HSF1 inhib	esBAF inh	MITF TRPM1 HTS	Wnt act	HSF-1 act	esBAF Ring1 qPCR	esBAF Fgf4 qPCR	Bmi1 derepress	A549 tox SP	HepG2 cytotox SP	HEK293 cytotox SP
CN(CC(=O)Nc1c(Cl)cccc1Cl)C(=O)CNC(=O)c1sc2ccccc2c1Cl	-	0	-	0	-	-	-	-	-	-	-
C(=N\N(c1ccccc1)c1ccccc1)/c1ccc2c(c1)OCO2	0	-	0	0	0	-	-	-	-	-	-
COc1cccc(NC(=O)C(=O)NCC2CCCN2S(=O)(=O)c2cccs2)c1 (configuration not stated)	-	62	-	0	-	0	0	0	0	0	0
Clc1ccccc1C=NNc1ccccn1	-	98	0	39	-	0	0	0	0	0	0
CC(=O)n1nc(-c2ccccc2)nc1NCc1ccc(N(C)C)cc1	0	58.8	0	0	0	0	0	0	0	0	0
CCC(=O)N(C)C[C@@H]1Oc2ncc(C#Cc3ccncc3)cc2C(=O)N([C@H](C)CO)C[C@H]1C	-	0	-	-	-	-	-	-	-	-	-
O=C(Nc1nccs1)C(=O)c1c[nH]c2ccccc12	0	68.1	?	59.2	51.0	0	0	0	0	0	0
CN(C)c1ccc(CNc2nc(-c3ccccc3)nn2S(C)(=O)=O)cc1	0	0	0	0	0	-	-	-	-	-	-
C[C@@H]1CN([C@@H](C)CO)C(=O)c2cc(NS(=O)(=O)c3ccccc3)ccc2O[C@@H]1CN(C)S(=O)(=O)c1cn(C)cn1	-	0	-	-	-	-	-	-	-	-	-
CC(C)CN=c1cc(-c2ccccc2)oc2ccc(Cl)cc12	0	53.6	0	-	59.9	0	?	6.87	0	0	0
CCCC(=O)Nc1ccc(Br)cn1	0	0	0	-	0	-	-	-	-	-	-
CSc1ccccc1NC(=O)c1cc(C(C)C)on1	0	78.4	-	-	0	0	?	0	0	0	0
Cc1[nH]c(=O)c(Cc2ccccc2)c(O)c1C#N	0	0	0	0	0	-	-	-	-	-	-
COc1ccc(OCc2cc(C(=O)NC(C)c3csc(C)n3)no2)c(Cl)c1 (configuration not stated)	0	66.2	0	0	0	0	0	0	0	0	0
